IL-1B inflam inh: blocks inflammasome-driven IL-1 beta release; THP-1 LPS/ATP IL-1B secretion, AlphaLISA, 16 h; active compounds read low; activity change, % at 57.5 µM; 360,000 tested, 4.7% active; AID 743279; in the data active = activity change below about -50%; inconclusive = mostly about -30% to -49%
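Secreted IL-1B measured by AlphaLISA bead assay after 16 h compound exposure of THP-1 cells; compounds (final up to 57.5 uM) added 1 h before LPS (250 ng/mL) and ATP (1.25 mM) stimulation; lower signal means less secretion.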
HT1080 IDH1KD tx: toxicity to HT-1080 IDH1 knockdown cells (counter line) | HT-1080 IDH1 knockdown viability, ATP luminescence, 48 h | 360,000 tested, 2% active | Potency, µM (highest dose often 46.1 µM), usual class: cytotoxic
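Luminescent ATP read-out (CellTiter-Glo, 10 min at room temperature) after 48 h compound exposure at 37 °C gave viability of IDH1-knockdown HT-1080 cells. Activity was normalised to DMSO and cell-free wells, then fitted as concentration-response curves.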
HT1080-NT tox: kills 2HG-producing HT-1080-NT fibrosarcoma cells | HT-1080-NT fibrosarcoma viability, CellTiter-Glo ATP luminescence, 48 h | Potency, µM (series often up to 46.1 µM), actives largely listed as cytotoxic | 360,000 tested, 1.6% active;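 note: NT is the 2HG producing partner of a matched IDH1 knockdown line; nearly all actives have a fitted effect of over 55% in size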
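Read-out is CellTiter-Glo luminescence after 10 minutes at room temperature, following 48 hours' compound treatment of HT-1080-NT cells (750 cells/well, RPMI, 5% FBS, 37 degrees C).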
TDP1 cell CPT: DT40-hTDP1 cell growth loss with CPT | chicken DT40 Tdp1-/-;hTDP1 cells + 20 nM CPT, ATP luminescence, 48 h | Potency, µM (top dose mostly 46.2 µM), hits mostly inhibitors | 420,000 tested, 12% active | AID 686979; note: nearly all actives have a fitted effect of over 55% in size
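Chicken DT40 Tdp1-/- cells stably complemented with human TDP1 were seeded at 400 cells/well in medium containing 20 nM camptothecin, exposed to pin-transferred compounds, and grown at 37 °C for at least 48 hr. Viability was read as ATP luminescence.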
DT40 TDP1 no CPT: qHTS for Inhibitors of human tyrosyl-DNA phosphodiesterase 1 (TDP1): qHTS in cells in absence of CPT. DT40 Tdp1-/- hTDP1 cells, no CPT, ATP luminescence, 48 h. Potency, µM (series often up to 46.2 µM), hits mostly inhibitors. 420,000 tested, 15% active. AID 686978, 2013; note: nearly all actives have a fitted effect of over 55% in size
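Readout: luminescence from CellTiter-Glo after 30 min in the dark at RT. Cells: DT40 Tdp1-/- with stable hTDP1, 400/well. Exposure: compounds alone, ≥48 hr, 37 °C.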
A number is an active result; n = inactive; u = inconclusive; x = no result shown; [ ] = remark or other dose. Only some compounds are listed: those with a hit (about 19% of all), similar ones and a draw of the others. Unless noted, calls come from the whole dose curve; as a rule, active = well fitted curve in the direction sought with a large enough effect; inconclusive = small, poorly fitted or top-dose-only effect, or another doubt; inactive = no such curve, though single readings can be large; an effect the other way counts as inactive or inconclusive.

SMILES	IL-1B inflam inh	HT1080 IDH1KD tx	HT1080-NT tox	TDP1 cell CPT	DT40 TDP1 no CPT
COC(=O)N1CCC[C@@]2(CCN(C(=O)Nc3cccc(F)c3)C2)C1	x	x	x	n	n
O=C(NC1CCN(Cc2ccccc2)CC1)c1cccc(S(=O)(=O)Nc2cc(C(F)(F)F)ccc2Cl)c1	n	n	n	u	u
CCOc1ccc(CNC(=O)CN2C(=O)CSc3ccc(S(=O)(=O)N4CCOCC4)cc32)cc1OC	n	n	n	n	n
CCOC(=O)c1c(S(=O)(=O)NCC(=O)Nc2ccc(F)cc2C)c(C)n(C)c1C	x	x	x	n	n
CC(=O)CCC(=O)NC1CCCc2c1cnn2-c1ccc(C(C)(C)C)cc1 (stereo not drawn)	n	n	n	u	u
N#C/C(=C(/O)COC(=O)COc1cccc(Br)c1)c1nc2ccccc2[nH]1	n	n	n	u	n
CCCc1cc(=O)oc2c3c(cc(OCC(=O)N[C@@H](C)C(=O)O)c12)OC(C)(C)CC3	n	n	n	n	n
CC(=O)c1c(N2CCOCC2)[nH]c(-c2ccccc2)nc1=S	n	n	n	16µM	u
CCCN(C(=O)CCNC(=O)c1ccc(Cl)cc1)c1c(N)n(Cc2ccccc2)c(=O)[nH]c1=O	n	n	n[9.24 µM]	n	n
O=C(Nc1ccc(Cl)c(Cl)c1)Nc1ccccc1C(=O)O	n	u	u	n	n
CN1/C(=C\C(=O)Nc2ccc(Cl)cc2)C(C)(C)c2ccccc21	-57.5	n	n	u	u
Cc1cccc(NC(=O)CSc2cc(C)c(C#N)c3nc4ccccc4n23)c1	n	n	u	18.4µM	11.6µM
CCC(Oc1ccccc1)C(=O)N1CC(C)CC(C)C1 (stereo not drawn)	n	n	n	n	n
Cc1cccc(C2CC3(CC(C)(C)NC(=S)N3)Oc3cc(O)ccc32)c1 (stereo not drawn)	-73.3	n	n	20.6µM	13µM
Cc1ccc(S(=O)(=O)N2CCN(C(=O)Cc3ccc(S(=O)(=O)N4CCOCC4)s3)CC2)cc1	n	n	n	n	n
Cc1cc(C)n(-c2nnc3n2N=C(c2c[nH]c4ccccc24)CS3)n1	n	15µM	u	21µM	15µM
C=CCNC(=O)c1c(Br)cnn1-c1ccc(C)cc1	n	n	n	n	n
Cc1ccc(C(C)C)c(OCCCn2c(=O)oc3ccc(C)cc32)c1	x	x	x	u	16.4µM
Cc1cc(Cl)n2c(nc3ccccc32)c1C#N	-100.3	7.31µM	9.2µM	0.411µM	0.461µM
O=C(CN1C(=O)C2(SCC(=O)N2c2cccc(F)c2)c2ccccc21)NCCc1ccccc1 (stereo not drawn)	x	x	x	n	23µM
COc1cc2ccccc2ccc1=NO	u	n	n	16.4µM	11.6µM
O=C(Nc1ccc2c(c1)OCCO2)C(c1ccncc1)n1c(=O)c(-c2ccco2)nc2ccccc21 (stereo not drawn)	n	n	n	10µM	u
C[C@@H]1CN([C@H](C)CO)C(=O)c2cc(Br)cnc2O[C@@H]1CN(C)Cc1ccc(F)cc1	n	n	n	n	n
COc1ccc(OC)c(C2c3[nH]c4ccccc4c3C[C@H]3C(=O)N(C4CC4)CC(=O)N23)c1 (stereo partly drawn)	n	n	n	n	n
COC(=O)c1c(C)sc(-c2c(-c3ccc4c(c3)OCCO4)[nH]c3c2c(=O)n(C)c(=O)n3C)c1O	x	x	x	n	n
SMILES	IL-1B inflam inh	HT1080 IDH1KD tx	HT1080-NT tox	TDP1 cell CPT	DT40 TDP1 no CPT
N#C/C=C(/N)N1CCN(c2ccc(Cl)c(Cl)c2)CC1	u	n	n	u	16µM
CCCC(=O)Nc1cc(OC)c(C(=O)OC)cc1Cl	n	n	n	n	n
CC[C@H](C)Cc1cn([C@@H](CCCN=C(NC(=O)OC(C)(C)C)NC(=O)OC(C)(C)C)C(=O)NCCCCCCCCCCC(=O)N2CCN(C(=O)OC(C)(C)C)CC2)nn1	n	u	u	9.2µM	7.3µM
CCCCNc1nc(-c2ccccc2)cc(C(F)(F)F)c1C(N)=O	-70	n	u	u	u
Cc1nc2nc(SCC(=O)NC3CCC(C)CC3)nn2c(C)c1Cc1ccccc1 (stereo not drawn)	x	x	x	18µM	u
CCC(c1nnnn1C(C)(C)CC)N(CCCO)Cc1cc2cc(C)cc(C)c2[nH]c1=O (stereo not drawn)	u	n	n	u	21µM
CC(C)OCCCN1C(=O)c2[nH]nc(-c3ccccc3O)c2C1c1cccc(Cl)c1 (stereo not drawn)	u	u	u	18µM	23µM
CC(C)Cc1nn2c(=O)cc(COC(=O)c3cccc(NS(C)(=O)=O)c3)nc2s1	x	x	x	n	n
Cc1ccc(C(=O)NCC(C)NC(=O)c2ccc(C)c(C)c2)cc1C (stereo not drawn)	n	n	n	u	26µM
COc1ccc(NC(=O)CNC(=O)CC23CC4CC(CC(C4)C2)C3)c(OC)c1	n	n	n	u	u
O=C(c1ccccc1)[C@@H]1[C@@H]2C(=O)N(c3ccc(F)cc3)C(=O)[C@@H]2C2CCCN21 (stereo partly drawn)	-59	23µM	u	u	u
Clc1ccc(OCCNCCc2ccccc2)cc1	-53	n	n	u	u
Cc1cc(C(=O)CCC(=O)N2CCN(c3ccccc3)CC2)c(C)s1	n	n	n	n	n
O=C(COc1ccc(Cl)cc1[N+](=O)[O-])N/N=C/c1cccs1	n	n	n	n	29µM
CC(NC(=O)Cn1c(=O)oc2cc(S(=O)(=O)N3CCCCCC3)ccc21)c1ccccc1 (stereo not drawn)	x	x	x	n	n
O=C(Nc1ccc2c(c1)OCCO2)C(c1ccnc2ccccc12)N1CCN(C/C=C/c2ccccc2)CC1 (stereo not drawn)	n	15µM	u	u	23µM
COc1cccc(NC(=O)CSc2nc3c(sc4ccccc43)c(=O)n2CCN(C)C)c1	-107.8	n	n	14.6µM	u
O=C(CSc1nc2ccccc2c(=O)n1-c1ccc(F)c(Cl)c1)Nc1cccc(S(=O)(=O)N2CCOCC2)c1	n	n	n	16.4µM	u
Cc1ccc(-c2csc3ncnc(N4CCN(S(=O)(=O)c5cccs5)CC4)c23)cc1	n	n	n	u	21µM
CC(C)(C)OC(=O)N(CCc1ccccc1)Cc1ccccc1OCc1cccc(NC(=O)C2CCCC2)c1	n	n	u	21µM	u
COCC(=O)N1CCC[C@@]2(CCN(c3ncccn3)C2)C1	x	x	x	n	n
CC(=O)Nc1ccc(NC(=O)C(c2ccccc2)N2Cc3ccccc3C2=O)cc1 (stereo not drawn)	x	x	x	n	n
Cc1oc(-c2cccc(Cl)c2)nc1CN1CCC(C(=O)NCc2ccco2)CC1	n	n	n	n	u
Cc1ccn2cc(C(=O)Nc3ccc4c(c3)OCCO4)nc2c1	-89	u	u	n	n
O=C(NCc1ccncc1)Nc1ccccc1F	n	n	n	n	n
SMILES	IL-1B inflam inh	HT1080 IDH1KD tx	HT1080-NT tox	TDP1 cell CPT	DT40 TDP1 no CPT
Cc1cccc(CN2C(=O)c3ccccc3S(=O)(=O)c3ccc(C(=O)N(C)Cc4ccccc4)cc32)c1	x	x	x	16.4µM	u
CCOc1ccc2nc(NC(=O)C3CCCN(S(=O)(=O)c4cccs4)C3)sc2c1 (stereo not drawn)	-58	n	n	u	u
O=C(c1cccs1)N1CCN(c2nc3ccccc3s2)CC1	n	n	n	u	u
O=C(CNC(=O)c1cccs1)c1ccc(Br)cc1	n	n	n	n	n
C=Cc1ccc(Cn2ccn(-c3ccc(F)c(F)c3)c(=O)c2=O)cc1	x	x	x	n	n
CCOC(=O)c1ccc(N2C(=O)c3n[nH]c(-c4ccco4)c3C2c2cccc(F)c2)cc1 (stereo not drawn)	x	x	x	18µM	21µM

High-throughput results (PubChem)
